# Source: PubChem (National Center for Advancing Translational Sciences (NCATS))
# In the library only some 2.4% were active in any assay of this set; here they are far more common.
# Pol iota inh: inhibitors of human DNA polymerase iota; Pol iota fluorescent replication assay, 10 min; Potency, µM (series often up to 115 µM), usual class: inhibitors; hit rate 1% among 390,000
#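 Fluorescent replication assay read twice, at 0 min and 10 min after adding 50 nM (final) substrate. Enzyme (10 nM) and compounds were first incubated 15 min at room temperature; enzyme-free buffer wells were negative controls.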
# KAT2A inh: GCN5L2 (KAT2A) acetyltransferase inhibition; Q92830; GCN5L2 HAT assay, ThioGlo1 CoA-SH fluorescence; Potency, µM (top dose mostly 58.9 µM), hits mostly inhibitors; hit rate 0.21% among 390,000
# Target sequence (Q92830 whole entry, looked up): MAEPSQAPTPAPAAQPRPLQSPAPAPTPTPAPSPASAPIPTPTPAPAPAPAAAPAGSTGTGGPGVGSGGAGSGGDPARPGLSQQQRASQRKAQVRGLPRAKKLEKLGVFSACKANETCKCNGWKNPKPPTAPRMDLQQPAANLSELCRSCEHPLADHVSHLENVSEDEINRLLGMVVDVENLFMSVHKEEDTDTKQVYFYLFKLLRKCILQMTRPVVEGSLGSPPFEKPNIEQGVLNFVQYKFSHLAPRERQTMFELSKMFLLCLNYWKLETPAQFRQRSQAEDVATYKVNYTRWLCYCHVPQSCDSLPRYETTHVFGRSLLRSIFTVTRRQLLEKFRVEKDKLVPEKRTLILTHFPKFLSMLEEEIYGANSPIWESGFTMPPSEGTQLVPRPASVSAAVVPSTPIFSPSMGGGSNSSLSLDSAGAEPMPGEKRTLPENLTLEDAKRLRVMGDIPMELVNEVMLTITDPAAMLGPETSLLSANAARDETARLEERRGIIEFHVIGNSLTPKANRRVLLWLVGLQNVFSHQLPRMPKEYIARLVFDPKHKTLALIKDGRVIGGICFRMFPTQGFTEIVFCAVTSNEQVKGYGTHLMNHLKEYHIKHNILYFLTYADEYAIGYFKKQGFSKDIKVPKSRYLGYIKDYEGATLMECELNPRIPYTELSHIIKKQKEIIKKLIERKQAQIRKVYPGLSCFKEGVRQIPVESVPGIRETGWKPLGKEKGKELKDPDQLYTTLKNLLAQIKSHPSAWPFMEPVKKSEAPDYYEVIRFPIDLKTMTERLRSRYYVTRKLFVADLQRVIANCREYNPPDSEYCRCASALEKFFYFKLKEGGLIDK
#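 Free CoA generated was detected with ThioGlo1 (50uM) fluorescence at Ex340nm/Em540nm, read immediately and after 20 min at room temperature. Enzyme, 20 nM in HEPES pH 7.5 buffer, saw compounds 15 min before adding 75uM H3(1-25) peptide and 70uM acetyl-CoA.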
# Pol beta inh: DNA polymerase beta (human) inhibition. P06746. Pol beta primer extension/strand displacement, fluorescence kinetic. Potency, µM (doses to about 114 µM), actives largely listed as inhibitors. hit rate 1.3% among 340,000
#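 Curves were derived by four-parameter Hill fits of normalized qHTS data. The kinetic fluorescent primer-extension read was taken at 0 and 10 min after 50 nM substrate, following a 15 min room-temperature preincubation of 10 nM enzyme with compounds.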
# Pol eta inh: blocks human DNA polymerase eta activity | hit rate 1.2% among 390,000 | AID 588591 | recombinant Pol eta, fluorescent DNA replication assay | Potency, µM (highest dose often 114 µM), usual class: inhibitors
#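 Fluorescent replication assay: 50 nM final substrate added after a 15 min room-temperature compound preincubation with 10 nM enzyme. Signal taken at 0 min and again at 10 min.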
# GLS inhibitor: blocks human kidney-isoform glutaminase activity | O94925 | GLS enzymatic activity, qHTS titration | Potency, µM (titrated, usually from 45.5 µM), most hits filed as inhibitors | hit rate 0.21% among 410,000
#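 Human kidney-isoform GLS in 45 mM KH2PO4 pH 8.2, 0.02% Tween-20, with compound, started with 1mM L-Glutamine (added stock). Glutamate oxidase/HRP/Amplex red coupled fluorescence read at start and after 30 min at RT.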
# Pol kappa inh: inhibitors of human DNA polymerase kappa; purified Pol kappa, fluorescent DNA synthesis assay, 10 min; AID 588579; Potency, µM (top dose mostly 107 µM), usual class: inhibitors; hit rate 0.53% among 400,000; Q9UBT6
#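 Enzyme at 10 nM met test compounds for 15 min at room temperature. Substrate addition (50 nM final) began the reaction, which was monitored by fluorescence at 0 and 10 min.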
# Hits are given with their value; n = inactive; u = inconclusive; x = no result given; [ ] = remark or other dose. Calls follow the shape of the dose curve; as a rule, active = well fitted inhibition curve with a large enough effect; inconclusive = small, poorly fitted or top-dose-only effect, or another doubt; inactive = no such curve, though single readings can be large or run the other way.
SMILES,Pol iota inh,KAT2A inh,Pol beta inh,Pol eta inh,GLS inhibitor,Pol kappa inh
Cc1ccc2nc(Nc3ccc(F)cc3)c3nncn3c2c1,n,u,31.6µM,n,n,n
O=C(O)c1cccc(NS(=O)(=O)c2ccc(NC(=O)c3ccco3)cc2)c1,n,n,n,28µM,n,n
COc1cccc(NS(=O)(=O)c2ccc3[nH]cc(C(=O)N(C)Cc4ccco4)c(=O)c3c2)c1,79µM,n,u,u,n,u
CC(=O)Nc1ccc2nc(NC(=O)COc3ccc([N+](=O)[O-])cc3)sc2c1,n,n,n,n,n,n
Cc1ccccc1-c1cn(-c2ccccc2)c(=S)[nH]1,n,n,n,n,11µM,n
O=C(NCc1ccco1)c1ccc(S(=O)(=O)N2CCOCC2)cc1,16µM,n,35µM,u,n,u
O=C(O)CC/C(=C\c1cccc(NC(=O)c2ccccc2Cl)c1)c1nc2ccccc2s1,n,n,18µM,n,n,n
CC(C)OC(=O)OCOP(=O)(CO[C@H](C)Cn1cnc2c(N)ncnc21)OCOC(=O)OC(C)C,x,x,x,x,n,x
O=C1NC(=S)S/C1=C\c1ccc(SCc2ccco2)o1,u,14µM,2.2µM,1.6µM,11µM,1.8µM
COc1ccccc1C(=O)Nc1ncc2c(n1)CC(c1ccco1)CC2=O (stereo not given),56µM,n,40µM,n,n,n
O=C1CN(S(=O)(=O)c2ccccc2)c2ccccc2N1,n,n,u,n,n,n
Cc1ccc(CNC(=O)Cn2c(=O)n(-c3cccc(Cl)c3)c(=O)c3sc4ccccc4c32)cc1,n,n,n,n,n,n
O=C(Nc1cccc(-c2nc3cccnc3s2)c1)c1cccnc1Cl,n,n,n,n,n,n
O=C(COC(=O)CNC(=O)c1ccc(-c2ccccc2)cc1)NCc1ccco1,n,n,8.9µM,n,n,n
COc1ccc2c(C)nc(N/C(N)=N/S(=O)(=O)c3ccc(C)cc3)nc2c1,89.1µM,n,n,n,n,n
Cc1ccc(-c2nc3ccccc3[nH]2)cc1NC(=O)COc1cccc(C)c1C,89µM,n,n,n,n,n
CNc1cc[n+](C)c2ccccc12,n,x,x,x,x,n
COc1ccccc1NC(=O)CSc1nc2ncccc2[nH]1,n,n,35µM,n,n,n
COC(=O)c1ccccc1NC(=O)COc1ccccc1C(=O)Nc1ccccc1,n,x,x,x,x,n
CCc1ccc(NC(=O)Cn2ccn(-c3ccc(OC)cc3)c(=O)c2=O)cc1,n,n,31.6µM,n,n,n
N[C@@H](CCCCNC(=O)CCCC[C@@H]1SC[C@H]2NC(=O)N[C@H]12)C(=O)O,x,u,x,x,x,n
CCOC(=O)c1nn(-c2ccc(OC)cc2)c(=O)c2c(N)scc12,u,u,n,n,n,n
CCCOC(=O)C1=C(C)N(C)C(=O)NC1c1cc2c(cc1[N+](=O)[O-])OCO2 (stereo not given),4.47µM,n,u,n,n,79.4µM
COc1ccc(CCC(=O)O)cc1,n,x,x,x,x,n
Cc1cc(=O)oc2cc(OCC(=O)N/N=C/c3cc([N+](=O)[O-])ccc3O)ccc12,u,n,32µM,u,n,n
SMILES,Pol iota inh,KAT2A inh,Pol beta inh,Pol eta inh,GLS inhibitor,Pol kappa inh
O=C(COC(=O)c1cc(Cl)cc(Cl)c1)NCc1ccco1,u,n,x,56µM,n,u
CCc1ccccc1NC(=O)c1oc(=O)c2ccccc2c1-c1ccccc1,n,n,n,n,n,n
Cc1nnc(N=c2ssnc2Cl)o1,u,2.82µM,x,n,u,n
CCOc1ccc(C(=O)Nc2c(C)nc(Nc3ccccc3)nc2Nc2ccccc2)cc1OCC,70.8µM,n,n,n,n,n
Clc1cccc(N2CCN(c3ncnc4c3nc3n4CCCCC3)CC2)c1,n,n,n,n,n,n
CCOc1ccccc1NC(=O)Nc1ccc2nc(N3CCN(C)CC3)cc(C)c2c1,n,n,u,u,n,n
N#C/C(=C/c1cn(Cc2ccc(F)cc2)c2ccccc12)C(=O)Nc1cccc(Cl)c1,56µM,n,n,n,n,u
O=C(Nc1cccc(Cl)c1)Nc1nnc(-c2ccncc2)s1,u,u,40µM,u,n,n
COc1cc2c(C#N)c(N3CCN(C)CC3)nc(N)c2c(N)n1,x,n,n,x,x,x
CCOc1ccc(Nc2nc(C)c(NC(=O)c3cccc(OC)c3)c(Nc3ccc(OCC)cc3)n2)cc1,n,n,n,n,n,n
CCOC(=O)C1=C(COC(=O)COc2ccccc2OCC)NC(=O)NC1C (stereo not given),n,n,x,n,n,n
Cc1ccccc1Cn1c(=O)n(Cc2ccc(Cl)cc2)c(=O)c2cccnc21,n,n,n,n,n,n
C#CCOCCOCCOCCNc1nc(N2CCN(C(=O)[C@H](Cc3ccc(O)cc3)n3cc([C@@H](N)CC(C)C)nn3)CC2)nc(N2CCN(C(=O)[C@H](Cc3ccc(O)cc3)n3cc([C@@H](N)CC(C)C)nn3)CC2)n1,x,n,32µM,x,x,x
CC(=O)N(C1=C(O)c2ccccc2C(=O)C1=O)C1CCCCC1,n,n,n,n,n,n
CCC(C)C(NC(=O)C(Cc1ccc(O)cc1)NC(=O)C(N)C(C)C)C(=O)NC(Cc1cnc[nH]1)C(=O)N1CCCC1C(=O)NC(Cc1ccccc1)C(=O)O (stereo not given),x,n,x,x,x,n[12 µM]
CNc1nc(Cl)nc2c1ncn2CC(COC(=O)C(C)(C)C)COC(=O)C(C)(C)C,x,n,x,x,x,n
O=C(NCCc1ccc(F)cc1)c1coc(=O)c(Br)c1,n,n,n,n,n,n
O=C1NC(=S)S/C1=C/c1ccc(OC(=O)c2ccco2)cc1,n,n,u,u,n,n
CCCCn1c(=O)[nH]c2nc3cc(N)ccc3nc2c1=O,1.3µM,n,5.6µM,n,n,n
O=C(Nc1ccc(Br)cn1)c1coc(=O)c(Br)c1,40µM,n,u,45µM,n,u
CCCCNC(=O)CSc1nnc(Cc2ccc(Cl)c(Cl)c2)c(=O)[nH]1,u,n,n,n,n,89.1µM
COc1ccc(C2C(C(=O)/C=C/c3ccco3)=C(O)C(=O)N2CCN2CCOCC2)cc1 (stereo not given),20µM,n,u,n,n,n
CN(C)c1ccc(NC(N)=S)cc1,n,n,n,n,14.1µM,n
C/C=C/c1ccc(OCC(=O)O)c(OC)c1,n,n,u,35µM,n,n
Cc1ccccc1OCC(=O)Nc1cccc(C(=O)O)c1,n,n,n,n,n,n
Cc1ccc(-c2nn(-c3ccccc3)cc2C2CC(c3ccccc3)=NN2C(=O)CCC(=O)O)cc1 (stereo not given),n,n,n,n,u,n
CCOc1ccccc1NC(=O)Cn1c(=O)n(Cc2ccccc2)c(=O)c2c(C)c(C)sc21,n,n,n,x,n,n
C1=C/C(=C2/C=Cc3ccccc32)c2ccccc2N1,n,x,x,x,x,n
COc1ccc2c(C)c(CC(=O)NCc3ccccc3Cl)c(=O)oc2c1OC,n,n,45µM,n,n,n
